# The supplement of paper PMC8728848
# Only a selection was taken, and the strongest signals are over-represented in it overall.
# B1: Cohesin-hMARCO (Homo sapiens) (protein)
# chain: LDDLDAVRIKVDTVNAKPGDTVRIPVRFSGIPSKGIANCDFVYSYDPNVLEIIEIEPGDIIVDPNPDKSFDTAVYPDRKIIVFLFAEDSGTGAYAITKDGVFATIVAKVKEGAPNGLSVIKFVEVGGFANNDLVEQKTQFFDGGANVGDTTEPATPTTPVTTPTTTDDLDAASVRIVGSSNRGRAEVYYSGTWGTICDDEWQNSDAIVFCRMLGYSKGRALYKVGAGTGQIWLDNVQCRGTESTLWSCTKNSWGHHDCSHEEDAGVECSVHHHHHH
# How the values were obtained:
# Assay in all cases: glycan array binding signal (z-score within array); higher = stronger binding
# Settings in all cases: glycan notation: IUPAC condensed, linker removed
# GalNAc(b1-3)Gal = molecular target: GalNAc(b1-3)Gal
# How it was run: (§1)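 From the Consortium for Functional Glycomics database, 3228 arrays were curated, keeping only those whose protein sequence was available. Binding is given as a within-array Z-score averaged across arrays sharing a protein sequence and across linkers. Negative Z-scores can be read as non-binding.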
# Glc(a1-4)Glc = molecular target: Glc(a1-4)Glc
# How it was run: as §1
# [1] = molecular target: GlcNAc(a1-4)Gal(b1-4)GalNAc
# How it was run: as §1
# [2] = molecular target: GlcNAc(a1-4)Gal(b1-4)GlcNAc(b1-3)Gal(b1-4)[Fuc(a1-3)]GlcNAc(b1-3)Gal(b1-4)[Fuc(a1-3)]GlcNAc
# How it was run: as §1
# [3] = molecular target: GlcNAc(b1-2)Man(a1-3)[GlcNAc(b1-2)Man(a1-6)]Man(b1-4)GlcNAc(b1-4)GlcNAc
# How it was run: as §1
# [4] = molecular target: GlcNAc(b1-3)Gal(b1-4)GlcNAc(b1-3)Gal(b1-4)GlcNAc(b1-2)Man(a1-3)[GlcNAc(b1-3)Gal(b1-4)GlcNAc(b1-3)Gal(b1-4)GlcNAc(b1-2)Man(a1-6)]Man(b1-4)GlcNAc(b1-4)[Fuc(a1-6)]GlcNAc
# How it was run: as §1
# [5] = molecular target: GlcNAc(b1-3)Gal(b1-4)GlcNAc(b1-6)[GlcNAc(b1-3)Gal(b1-3)]GalNAc
# How it was run: as §1
# GlcNAc(b1-3)GalNAc = molecular target: GlcNAc(b1-3)GalNAc
# How it was run: as §1
# [6] = molecular target: Man(a1-2)Man(a1-2)Man(a1-3)Man
# How it was run: as §1
# [7] = molecular target: Man(a1-2)Man(a1-6)[Man(a1-3)]Man(a1-6)[Man(a1-2)Man(a1-2)Man(a1-3)]Man
# How it was run: as §1
# [8] = molecular target: Man(a1-3)[Man(a1-6)]Man(b1-4)GlcNAc(b1-4)[Fuc(a1-6)]GlcNAc
# How it was run: as §1
# Man(a1-6)Man = molecular target: Man(a1-6)Man
# How it was run: as §1
# [9] = molecular target: Neu5Ac(a2-3)Gal(b1-3)GlcNAc6S
# How it was run: as §1
# [10] = molecular target: Neu5Ac(a2-3)Gal(b1-3)[Neu5Ac(a2-6)]GalNAc
# How it was run: as §1
# Neu5Ac(a2-3)Gal(b1-4)Glc = molecular target: Neu5Ac(a2-3)Gal(b1-4)Glc
# How it was run: as §1
# [11] = molecular target: Neu5Ac(a2-3)Gal(b1-4)GlcNAc(b1-2)Man
# How it was run: as §1
# [12] = molecular target: Neu5Ac(a2-3)Gal(b1-4)GlcNAc(b1-2)[Neu5Ac(a2-3)Gal(b1-4)GlcNAc(b1-4)]Man(a1-3)[GlcNAc(b1-4)][Neu5Ac(a2-3)Gal(b1-4)GlcNAc(b1-2)[Neu5Ac(a2-3)Gal(b1-4)GlcNAc(b1-6)]Man(a1-6)]Man(b1-4)GlcNAc(b1-4)GlcNAc
# How it was run: as §1
# [13] = molecular target: Neu5Ac(a2-3)Gal(b1-4)GlcNAc(b1-3)Gal(b1-4)GlcNAc
# How it was run: as §1
# [14] = molecular target: Neu5Ac(a2-3)Gal(b1-4)GlcNAc(b1-3)Gal(b1-4)GlcNAc(b1-6)[Gal(b1-3)]GalNAc
# How it was run: as §1
# [15] = molecular target: Neu5Ac(a2-3)Gal(b1-4)GlcNAc(b1-6)[Gal(b1-3)]GalNAc
# How it was run: as §1
# [16] = molecular target: Neu5Ac(a2-3)Gal(b1-4)[Fuc(a1-3)]GlcNAc(b1-3)Gal(b1-4)[Fuc(a1-3)]GlcNAc(b1-3)Gal(b1-4)[Fuc(a1-3)]GlcNAc
# How it was run: as §1
# Neu5Ac(a2-6)Gal(b1-4)Glc = molecular target: Neu5Ac(a2-6)Gal(b1-4)Glc
# How it was run: as §1
# [17] = molecular target: Neu5Ac9Ac(a2-3)Gal(b1-3)GlcNAc
# How it was run: as §1
# [18] = molecular target: Neu5Gc(a2-3)Gal(b1-4)GlcNAc(b1-3)Gal(b1-4)GlcNAc(b1-2)Man(a1-3)[Neu5Gc(a2-3)Gal(b1-4)GlcNAc(b1-3)Gal(b1-4)GlcNAc(b1-2)Man(a1-6)]Man(b1-4)GlcNAc(b1-4)GlcNAc
# How it was run: as §1
binder,measurement,setting,value
B1,glycan array binding signal (z-score),GalNAc(b1-3)Gal,3.14
same,glycan array binding signal (z-score),Glc(a1-4)Glc,-0.037
same,glycan array binding signal (z-score),[1],-0.39
same,glycan array binding signal (z-score),[2],-0.104
same,glycan array binding signal (z-score),[3],-0.381
same,glycan array binding signal (z-score),[4],-0.453
same,glycan array binding signal (z-score),[5],-0.586
same,glycan array binding signal (z-score),GlcNAc(b1-3)GalNAc,-0.3
same,glycan array binding signal (z-score),[6],3.08
same,glycan array binding signal (z-score),[7],-0.013
same,glycan array binding signal (z-score),[8],-0.571
same,glycan array binding signal (z-score),Man(a1-6)Man,3.28
same,glycan array binding signal (z-score),[9],0.039
same,glycan array binding signal (z-score),[10],-0.255
same,glycan array binding signal (z-score),Neu5Ac(a2-3)Gal(b1-4)Glc,-0.436
same,glycan array binding signal (z-score),[11],0.296
same,glycan array binding signal (z-score),[12],-0.288
same,glycan array binding signal (z-score),[13],-0.514
same,glycan array binding signal (z-score),[14],-0.369
same,glycan array binding signal (z-score),[15],-0.481
same,glycan array binding signal (z-score),[16],-0.404
same,glycan array binding signal (z-score),Neu5Ac(a2-6)Gal(b1-4)Glc,-0.411
same,glycan array binding signal (z-score),[17],4.33
same,glycan array binding signal (z-score),[18],0.016
